Results filed as inconclusive are left out. Calls of active or inactive are those of the source. The calls were made as follows, unless noted: active = hit-call score of the fitted dose curve at least 0.9, where 1 is the maximum; inconclusive = response in the unintended direction; inactive = score below 0.9.
Columns and labels:
[1] = Tanguay_ZF_120hpf_PFIN_legacy: (Legacy) Oregon State University Tanguay Lab 120 Hour Post-fertilization zebrafish Assay for Pectoral Fin Malformation (AID 2283648);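 also: each larva judged yes or no for fin defect by brightfield with dead larvae skipped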
How it was run: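 Dechorionated Tropical 5D wild-type zebrafish embryos, one per well, statically exposed from 6 to 120 hpf at 28C with 0.64% DMSO final. Pectoral fin malformation scored present/absent by brightfield at 120 hpf; not scored in dead embryos.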

[2] = Tanguay_ZF_120hpf_PIG_legacy: (Legacy) Oregon State University Tanguay Lab 120 Hour Post-fertilization zebrafish Assay for Pigmentation Malformation (AID 2283650)
How it was run: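 Dechorionated Tropical 5D wild-type embryos, one per well from 6 hpf, statically exposed at 28C in the dark until 120 hpf, 0.64% DMSO final. Pigmentation scored present/absent by brightfield microscopy; dead embryos not scored; fitted versus DMSO.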

[3] = Tanguay_ZF_120hpf_CIRC_legacy: (Legacy) Oregon State University Tanguay Lab 120 Hour Post-fertilization zebrafish Assay for Circulatory Malformation (AID 2283651)
How it was run: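 Tropical 5D wild-type embryos, dechorionated with pronase at 4 hpf, were placed singly in wells at 6 hpf and exposed statically at 28C to 120 hpf (0.64% DMSO final). Circulatory malformation was scored present/absent by brightfield microscopy.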

[4] = read-out: kallikrein-3 (KLK3), KLK3 (gene 354); assay: LTEA_HepaRG_KLK3: Life Technologies and Expression Analysis (LTEA) Assay for kallikrein-3 (KLK3) using HepaRG (AID 2283652; active = hit-call score of the fitted dose curve at least 0.9, where 1 is the maximum; inactive = score below 0.9); conditions: mRNA level, 48 h; actives raise or lower the signal
How it was run: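 Differentiated human HepaRG cells in serum-free induction medium exposed 48 h in duplicate, eight-point half-log series from 100 uM in 0.5% DMSO. KLK3 mRNA by qRT-PCR, normalised to ACTB, GAPDH, POLR2A; bidirectional fit versus DMSO.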

[5] = read-out: solute carrier (SLC22A6), SLC22A6 (gene 9356); assay: LTEA_HepaRG_SLC22A6: Life Technologies and Expression Analysis (LTEA) Assay for solute carrier (SLC22A6) using HepaRG (AID 2283653; active = hit-call score of the fitted dose curve at least 0.9, where 1 is the maximum; inactive = score below 0.9); conditions: mRNA level, 48 h; actives raise or lower the signal
How it was run: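 Gene-expression endpoint in HepaRG hepatic cells: duplicate 8-point concentration-response, highest 100 uM, 48 h treatment in serum-free medium with 0.5% DMSO. SLC22A6 expression measured by qRT-PCR, normalised to ACTB/GAPDH/POLR2A.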

[6] = Tanguay_ZF_120hpf_SWIM_legacy: (Legacy) Oregon State University Tanguay Lab 120 Hour Post-fertilization zebrafish Assay for Swim Bladder Malformation (AID 2283654);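 also: swim bladder malformation in each larva scored yes or no under brightfield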
How it was run: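 Dechorionated wild-type Tropical 5D zebrafish embryos, one per well from 6 hpf, were statically exposed at 28C until 120 hpf in 0.64% DMSO. Swim bladder malformation scored as present/absent by brightfield microscopy; not scored in dead larvae.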

[7] = read-out: solute carrier (SLC10A1), SLC10A1 (gene 6554); assay: LTEA_HepaRG_SLC10A1: Life Technologies and Expression Analysis (LTEA) Assay for solute carrier (SLC10A1) using HepaRG (AID 2283657; active = hit-call score of the fitted dose curve at least 0.9, where 1 is the maximum; inactive = score below 0.9); conditions: mRNA level, 48 h; actives raise or lower the signal
How it was run: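 HepaRG cells (single lot) exposed 48 h in serum-free induction medium, 8-point half-log series from 100 uM top in 0.5% DMSO, duplicate. SLC10A1 mRNA by qRT-PCR normalised to ACTB, GAPDH, POLR2A; bidirectional fit versus DMSO.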

[8] = read-out: matrix metalloproteinase-1 (MMP1), MMP1 (gene 4312); assay: LTEA_HepaRG_MMP1: Life Technologies and Expression Analysis (LTEA) Assay for matrix metalloproteinase-1 (MMP1) using HepaRG (AID 2283658; active = hit-call score of the fitted dose curve at least 0.9, where 1 is the maximum; inactive = score below 0.9); conditions: mRNA level, 48 h; actives raise or lower the signal
How it was run: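 In this screen, human liver HepaRG cultures receive each chemical in duplicate for 48 h (top 100 uM, 0.5% DMSO). MMP1 expression is then quantified by TaqMan qRT-PCR with ACTB/GAPDH/POLR2A normalization.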

[9] = Tanguay_ZF_120hpf_TR_legacy: (Legacy) Oregon State University Tanguay Lab 120 Hour Post-fertilization zebrafish Assay for Touch Response (AID 2283667)
How it was run: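 Tropical 5D wild-type zebrafish embryos statically exposed to 120 hpf at 28°C, sealed and dark-covered, 0.64% DMSO final; touch response scored as present/absent by brightfield microscopy at 120 hpf. Trimethyltin chloride 5 uM positive control; dead embryos not scored.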

[10] = CCTE_Padilla_ZF_144hpf_TERATOSCORE: (Legacy) CCTE's 144 Hour Post-fertilization zebrafish Assay Teratoscore, Padilla Lab (AID 2283679; active = hit-call score of the fitted dose curve at least 0.9, where 1 is the maximum; inactive = score below 0.9;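 as to AC50: zebrafish embryos with chorions exposed by immersion from 6-8 hpf to 5 dpf with daily renewal; teratogenicity score from eye scoring of death hatching and malformations at 144 hpf; higher score means more developmental defects relative to DMSO baseline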)
How it was run: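 Larvae scored by eye at 144 hpf for death, hatching and malformations after a day in clean Hanks'. Before that, daily-renewed exposure at 80 uM (0.4% DMSO, 26C) from roughly 6-8 hpf through 5 dpf, 4 embryos per chemical.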

[11] = Tanguay_ZF_120hpf_ActivityScore_legacy: (Legacy) Oregon State University Tanguay Lab 120 Hour Post-fertilization zebrafish Assay Score for Activity (AID 2283742)
How it was run: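 Dechorionated Tropical 5D embryos, one per well from 6 hpf, statically exposed to 120 hpf at 28 °C in 0.64% DMSO. Mortality and malformations scored binary by brightfield microscopy; activity score combines 18 endpoints, fitted positively versus DMSO.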

[12] = Tanguay_ZF_120hpf_SOMI_legacy: (Legacy) Oregon State University Tanguay Lab 120 Hour Post-fertilization zebrafish Assay for Somite Malformation (AID 2283647)
How it was run: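 Somitogenesis defects are recorded as binary calls in whole larvae at 120 hpf after continuous static chemical exposure starting at 6 hpf in dechorionated 5D embryos. DMSO serves as negative control and baseline.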

[13] = Tanguay_ZF_120hpf_CFIN_legacy: (Legacy) Oregon State University Tanguay Lab 120 Hour Post-fertilization zebrafish Assay for Caudal Fin Malformation (AID 2283649)
How it was run: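 Single dechorionated 5D wild-type embryos are dosed at 6 hpf (final DMSO 0.64%) and held statically at 28C. Caudal fin malformation is recorded as present or absent at 120 hpf under brightfield, excluding dead embryos.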

[14] = Tanguay_ZF_120hpf_TRUN_legacy: (Legacy) Oregon State University Tanguay Lab 120 Hour Post-fertilization zebrafish Assay for Truncated Body (AID 2283655)
How it was run: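 Single dechorionated zebrafish embryos received test chemical from 6 hpf in 0.64% DMSO, kept at 28C. At 120 hpf, brightfield inspection noted any truncated body.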

[15] = test system: Thyroperoxidase (TPO), gene 54314; assay: CCTE_Simmons_AUR_rTPO: CCTE's Amplex UltraRed Assay for Thyroperoxidase (TPO) Inhibition, Simmons Lab (AID 2283662);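 as to AC50: potency for loss of signal meaning inhibition of peroxidase activity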
How it was run: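 Rat thyroid microsomal TPO + 25 uM AUR in 200 mM K phosphate; cpd 5 nM–87.5 uM [final], 8 conc, 0.5% DMSO; 300 uM H2O2 starts rxn; 37C dark 30 min; endpoint FI 544/590 nm; n=3.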

[16] = CCTE_Simmons_CellTiterGLO_HEK293T: Viability Assessment in CCTE's Assays for Thyroperoxidase (TPO) Inhibition, Simmons Lab (AID 2283665);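 as to AC50: cells exposed to compound for 24 h before readout; actives reduce ATP signal below DMSO vehicle meaning cytotoxicity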
How it was run: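 HEK293T cells in DMEM with 1% FBS were dosed with 8 concentrations (5 nM–87.5 uM final, 0.5% DMSO) for 24 hr at 37C; ATP content was read by CellTiter-Glo luminescence, loss-of-signal versus DMSO, three biological replicates.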

[17] = Tanguay_ZF_120hpf_NC_legacy: (Legacy) Oregon State University Tanguay Lab 120 Hour Post-fertilization zebrafish Assay for Notochord and Tail Malformation (AID 2283656)
How it was run: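 Dechorionated 5D zebrafish, 1/well from 6 hpf; static exposure to 120 hpf, 28C, sealed, dark; final DMSO 0.64% v/v. NC scored binary (present/absent); dead embryos not scored. Fit vs DMSO baseline, gain direction.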

[18] = STM_H9_OrnithineISnorm_perc: Stemina devTOX quickPredict H9 human embryonic stem cell (hESC)-based Assay for Ornithine (ORN) Metabolite Biomarker, Normalized (AID 2283712; active = hit-call score of the fitted dose curve at least 0.9, where 1 is the maximum; inactive = score below 0.9;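 also: ornithine released into spent medium during last day measured by mass spectrometry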)
How it was run: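 Undifferentiated pluripotent H9 hESCs were exposed to compound for 72h, with media and compound replaced every 24h. Ornithine in final 24-h conditioned media was measured by UPLC-HRMS, normalized to 13C-labeled spike-in standard and to median 0.1% DMSO control.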

[19] = STM_H9_CystineISnorm_perc: Stemina devTOX quickPredict H9 human embryonic stem cell (hESC)-based Assay for Cystine (CYSS) Metabolite Biomarker, Normalized (AID 2283713; active = hit-call score of the fitted dose curve at least 0.9, where 1 is the maximum; inactive = score below 0.9)
How it was run: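 Undifferentiated H9 hESCs were exposed to compound for 72h, with medium and compound replaced every 24h. Final-24h conditioned medium was deproteinized and analyzed by UPLC-HRMS. Cystine EIC area was normalized to spiked C13 standard and 0.1% DMSO median.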

[20] = STM_H9_OrnCyssISnorm_ratio: Stemina devTOX quickPredict H9 human embryonic stem cell (hESC)-based Assay for Ornithine (ORN):Cystine (CYSS) Ratio (AID 2283714)
How it was run: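 Undifferentiated H9 hESCs exposed 72 h, media and compound replaced every 24 h; final 24-h conditioned media deproteinized and analysed by UPLC-HRMS against C13 spike-ins. Value is the internal-standard-normalized ORN/CYSS ratio versus 0.1% DMSO.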

Measured: AC50

ClC1=C(Cl)C2(Cl)C3C(Cl)C=CC3C1(Cl)C2(Cl)Cl (configuration not stated)
active: [10] 3.23 µM
inactive: [1] | [2] | [3] | [4] | [5] | [6] | [7] | [8] | [9] | [11]

N#CC(Br)(Br)C(N)=O
inactive: [12] | [1] | [13] | [3] | [6] | [14] | [15] | [16] | [9] | [11]

c1ccc(NNc2ccccc2)cc1
inactive: [12] | [13] | [2] | [3] | [14] | [17] | [15] | [9] | [11]
active: [16] 19.1 µM

Nc1ccc(N=Nc2ccccc2)cc1
active: [15] 2.53 µM | [16] 40.2 µM | [10] 33.9 µM
inactive: [12] | [1] | [3] | [6] | [14] | [9] | [11]

CCC(C)c1ccc(O)cc1 (configuration not stated)
active: [15] 2.88 µM | [16] 43.8 µM | [10] 60.3 µM
inactive: [12] | [1] | [13] | [3] | [6] | [14] | [17] | [9] | [11]

CCOC(=O)[C@]1(c2ccccc2)Oc2ccccc2[C@@H]1N
active: [15] 12.6 µM | [16] 36.6 µM | [10] 4.92 µM
inactive: [12] | [2] | [3] | [6] | [14] | [17] | [9] | [11]

OCCCBr
not listed: [2] | [3] | [4] | [5] | [7] | [8] | [15] | [16]
inactive: all other assays above

c1ccc2c(c1)-c1cccc3cccc-2c13
inactive: [1] | [13] | [2] | [3] | [14] | [17] | [9] | [11]

O=[N+]([O-])c1ccc(Oc2ccc(Cl)cc2Cl)cc1
inactive: [12] | [1] | [13] | [6] | [14] | [9] | [11]
active: [10] 7.79 µM | [18] 68.7 µM | [19] 29.8 µM | [20] 50 µM

CC(C)(C)C(O)(CCc1ccc(Cl)cc1)Cn1cncn1 (configuration not stated)
active: [10] 52 µM | [18] 79.1 µM | [19] 30.1 µM | [20] 45 µM
inactive: [12] | [13] | [2] | [6] | [17] | [9] | [11]

Cc1cc(N=Nc2ccccc2C)ccc1N
active: [14] 48.2 µM | [15] 9.17 µM | [16] 18.9 µM | [9] 29.8 µM | [10] 7.92 µM | [11] 33.3 µM
inactive: [1] | [2] | [3] | [6] | [17]
